# Source: article PMC5540273 (PLoS ONE, 2017)
# Where two headings read alike, the source gives them in different places.
# How the values were obtained:
# [1] = test system: LCK; conditions: concentration: 1 μM,replicates: in singlicate; n = 1
# [2] = test system: LIMK1; conditions: concentration: 1 μM,replicates: in singlicate; n = 1
# [3] = test system: LIMK2; conditions: concentration: 1 μM,replicates: in singlicate; n = 1
# [4] = test system: T1, LKB1; conditions: concentration: 1 μM,replicates: in singlicate; n = 1
# T1 construct: gene STK11
# [5] = test system: T2, LOK; conditions: concentration: 1 μM,replicates: in singlicate; n = 1
# T2 construct: gene STK10
# [6] = test system: LRRK2; conditions: concentration: 1 μM,replicates: in singlicate; n = 1
# [7] = test system: LTK; conditions: concentration: 1 μM,replicates: in singlicate; n = 1
# [8] = test system: LYN; conditions: concentration: 1 μM,replicates: in singlicate; n = 1
# [9] = test system: T3, LZK; conditions: concentration: 1 μM,replicates: in singlicate; n = 1
# T3 construct: gene MAP3K13
# [10] = test system: MAK; conditions: concentration: 1 μM,replicates: in singlicate; n = 1
# [11] = test system: MAP3K15; conditions: concentration: 1 μM,replicates: in singlicate; n = 1
# [12] = test system: MAP3K1; conditions: concentration: 1 μM,replicates: in singlicate; n = 1
# [13] = test system: MAP3K2; conditions: concentration: 1 μM,replicates: in singlicate; n = 1
# [14] = test system: MAP3K3; conditions: concentration: 1 μM,replicates: in singlicate; n = 1
# [15] = test system: MAP3K4; conditions: concentration: 1 μM,replicates: in singlicate; n = 1
# [16] = test system: MAP4K2; conditions: concentration: 1 μM,replicates: in singlicate; n = 1
# [17] = test system: MAP4K3; conditions: concentration: 1 μM,replicates: in singlicate; n = 1
# [18] = test system: MAP4K4; conditions: concentration: 1 μM,replicates: in singlicate; n = 1
# [19] = test system: MAP4K5; conditions: concentration: 1 μM,replicates: in singlicate; n = 1
# [20] = test system: MAPKAPK2; conditions: n = 1
# [21] = concentration: 1 μM,replicates: in singlicate
# 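Note: KINOMEscan kinase panel screen.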
structure (smiles),measurement,setting,value
NC(=O)Nc1sc(-c2ccc(F)cc2)cc1C(N)=O [GW789449],%Inh,[1],32%
same,%Inh,[2],3%
same,%Inh,[3],24%
same,%Inh,[4],0%
same,%Inh,[5],22%
same,%Inh,[6],0%
same,%Inh,[7],35%
same,%Inh,[8],0%
same,%Inh,[9],0%
same,%Inh,[10],0%
same,%Inh,[11],16%
same,%Inh,[12],10%
same,%Inh,[13],85%
same,%Inh,[14],72%
same,%Inh,[15],18%
same,%Inh,[16],23%
same,%Inh,[17],0%
same,%Inh,[18],26%
same,%Inh,[19],13%
same,%Inh,[20]; [21],0%
Cc1ccc(Nc2ccnc(Nc3ccc4c(c3)CS(=O)(=O)C4)n2)cc1O.Cl [GW579362],%Inh,[1],97.3%
same,%Inh,[2],35%
same,%Inh,[3],49%
same,%Inh,[4],29%
same,%Inh,[5],83%
same,%Inh,[6],79%
same,%Inh,[7],55%
same,%Inh,[8],84%
same,%Inh,[9],58%
same,%Inh,[10],73%
same,%Inh,[11],0%
same,%Inh,[12],27%
same,%Inh,[13],88%
same,%Inh,[14],73%
same,%Inh,[15],29%
same,%Inh,[16],22%
same,%Inh,[17],0%
same,%Inh,[18],52%
same,%Inh,[19],33%
same,%Inh,[20]; [21],0%
OCCn1cc(-c2cnc3nnn(Cc4ccc5ncccc5c4)c3n2)cn1,%Inh,[1],0%
same,%Inh,[2],0%
same,%Inh,[3],0%
same,%Inh,[4],3%
same,%Inh,[5],18%
same,%Inh,[6],0%
same,%Inh,[7],8%
same,%Inh,[8],0%
same,%Inh,[9],0%
same,%Inh,[10],0%
same,%Inh,[11],0%
same,%Inh,[12],0%
same,%Inh,[13],0%
same,%Inh,[14],0%
same,%Inh,[15],0%
same,%Inh,[16],0%
same,%Inh,[17],0%
same,%Inh,[18],0%
same,%Inh,[19],0%
same,%Inh,[20]; [21],0%
CC(C)S(=O)(=O)N1CCN(Cc2ccc3c(c2)nc(NC(=O)c2ccsc2)n3C[C@H](O)c2ccccc2)CC1 [GW635815],%Inh,[1],39%
same,%Inh,[2],0%
same,%Inh,[3],0%
same,%Inh,[4],0%
same,%Inh,[5],0%
same,%Inh,[6],66%
same,%Inh,[7],25%
same,%Inh,[8],0%
same,%Inh,[9],69%
same,%Inh,[10],18%
same,%Inh,[11],0%
same,%Inh,[12],8%
same,%Inh,[13],47%
same,%Inh,[14],53%
same,%Inh,[15],53%
same,%Inh,[16],84%
same,%Inh,[17],0%
same,%Inh,[18],45%
same,%Inh,[19],2%
same,%Inh,[20]; [21],0%
Cc1nnc(-c2ccc3occ(-c4ccc(S(C)=O)cc4)c3n2)o1 (stereo not drawn),%Inh,[1],0%
same,%Inh,[2],0%
same,%Inh,[3],0%
same,%Inh,[4],3%
same,%Inh,[5],0%
same,%Inh,[6],0%
same,%Inh,[7],0%
same,%Inh,[8],0%
same,%Inh,[9],0%
same,%Inh,[10],0%
same,%Inh,[11],0%
same,%Inh,[12],0%
same,%Inh,[13],0%
same,%Inh,[14],0%
same,%Inh,[15],1%
same,%Inh,[16],0%
same,%Inh,[17],44%
same,%Inh,[18],0%
same,%Inh,[19],38%
same,%Inh,[20]; [21],0%
C[C@@H]1CNc2c(sc3ccc4nc(-c5ccncc5)ccc4c23)C(=O)N1,%Inh,[1],13%
same,%Inh,[2],0%
same,%Inh,[3],0%
same,%Inh,[4],0%
same,%Inh,[5],14%
same,%Inh,[6],100%
same,%Inh,[7],65%
same,%Inh,[8],6%
same,%Inh,[9],0%
same,%Inh,[10],0%
same,%Inh,[11],52%
same,%Inh,[12],0%
same,%Inh,[13],0%
same,%Inh,[14],5%
same,%Inh,[15],0%
same,%Inh,[16],70%
same,%Inh,[17],1%
same,%Inh,[18],0%
same,%Inh,[19],0%
same,%Inh,[20]; 1 µM,97.1%
COc1cccc(CNC(=O)NC2CCN(c3ccnc(Nc4cc(OC)c(OC)c(OC)c4)n3)C2)c1 (stereo not drawn) [GSK1379765],%Inh,[1],34%
same,%Inh,[2],9%
same,%Inh,[3],82%
same,%Inh,[4],0%
same,%Inh,[5],49%
same,%Inh,[6],0%
same,%Inh,[7],78%
same,%Inh,[8],0%
same,%Inh,[9],32%
same,%Inh,[10],31%
same,%Inh,[11],0%
same,%Inh,[12],10%
same,%Inh,[13],0%
same,%Inh,[14],0%
same,%Inh,[15],0%
same,%Inh,[16],0%
same,%Inh,[17],1%
same,%Inh,[18],1%
same,%Inh,[19],3%
same,%Inh,[20]; [21],46%
Nc1nccc(-c2ccc3c(N)n[nH]c3c2)n1 [GSK1034945],%Inh,[1],0%
same,%Inh,[2],0%
same,%Inh,[3],12%
same,%Inh,[4],4%
same,%Inh,[5],0%
same,%Inh,[6],0%
same,%Inh,[7],8%
same,%Inh,[8],0%
same,%Inh,[9],0%
same,%Inh,[10],81%
same,%Inh,[11],0%
same,%Inh,[12],20%
same,%Inh,[13],10%
same,%Inh,[14],0%
same,%Inh,[15],5%
same,%Inh,[16],67%
same,%Inh,[17],4%
same,%Inh,[18],6%
same,%Inh,[19],0%
same,%Inh,[20]; [21],79%
Cn1ccc2ncnc(Oc3ccc(NC(=O)Nc4cc(C(C)(C)C)on4)c(Cl)c3)c21,%Inh,[1],98.2%
same,%Inh,[2],13%
same,%Inh,[3],17%
same,%Inh,[4],0%
same,%Inh,[5],99.9%
same,%Inh,[6],3%
same,%Inh,[7],39%
same,%Inh,[8],95.4%
same,%Inh,[9],0%
same,%Inh,[10],0%
same,%Inh,[11],0%
same,%Inh,[12],18%
same,%Inh,[13],9%
same,%Inh,[14],17%
same,%Inh,[15],9%
same,%Inh,[16],0%
same,%Inh,[17],11%
same,%Inh,[18],94%
same,%Inh,[19],25%
same,%Inh,[20]; [21],0%
